# Source: PubChem BioAssay
# ALDH1A1 inh: qHTS Assay for Inhibitors of Aldehyde Dehydrogenase 1 (ALDH1A1). Purified ALDH1A1, NADH fluorescence, propionaldehyde substrate. 7.3% of 220,000 active. Potency, µM (titrated, usually from 75.3 µM), inactives show top-dose activity, negative = inhibition, usual class: inhibitors; active = well fitted inhibition curve with a large enough effect, not every such curve was filed as active; inconclusive = small, poorly fitted or top-dose-only effect, or another doubt; inactive = no such curve, though single readings can be large or run the other way;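 also: plate controls were no enzyme wells and a reference inhibitor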
# Target sequence (P00352 whole entry, looked up): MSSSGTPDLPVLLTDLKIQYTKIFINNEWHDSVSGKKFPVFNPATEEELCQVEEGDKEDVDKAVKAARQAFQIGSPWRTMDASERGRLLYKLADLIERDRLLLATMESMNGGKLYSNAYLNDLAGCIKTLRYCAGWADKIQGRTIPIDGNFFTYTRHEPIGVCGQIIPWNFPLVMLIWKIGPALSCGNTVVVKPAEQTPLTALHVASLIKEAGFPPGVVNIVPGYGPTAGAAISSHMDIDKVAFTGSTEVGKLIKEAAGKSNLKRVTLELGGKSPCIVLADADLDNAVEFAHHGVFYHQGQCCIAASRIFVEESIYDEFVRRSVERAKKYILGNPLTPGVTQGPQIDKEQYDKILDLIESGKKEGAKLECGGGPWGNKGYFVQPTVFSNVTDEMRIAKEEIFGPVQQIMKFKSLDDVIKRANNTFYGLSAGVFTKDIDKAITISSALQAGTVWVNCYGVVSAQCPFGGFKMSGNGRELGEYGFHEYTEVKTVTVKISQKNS
# RORgamma inh: qHTS for inhibitors of ROR gamma transcriptional activity | Nuclear receptor ROR-gamma (Mus musculus), P51450 | Drosophila S2 Gal4-RORgamma UAS-luciferase reporter, 20 h | Potency, µM (titrated, usually from 53.6 µM), for the others: top-dose activity change, negative = inhibition, actives largely listed as inhibitors | 5.4% of 310,000 active | AID 2551, 2010; also: nearly all actives have a fitted effect of over 60% in size
#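 Luciferase reporter read in Schneider cells carrying Gal4-RORγ (mouse) and UAS-Photinus luciferase; cells given compound 1 h before 700 uM copper sulfate induction, then incubated 20 h at ambient temperature.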
# PLK1 PBD block: qHTS for Inhibitors of PLK1-PDB (polo-like kinase 1 - polo-box domain): Primary Screen; Plk1 PBD binding of FITC phosphopeptide, fluorescence polarization; Potency, µM, for inactives: max response, negative = inhibition, most hits filed as inhibitors; 2.8% of 360,000 active; AID 720504, 2013; also: series mostly up to about 57 µM; nearly all actives have a fitted effect of over 65% in size
# Sfp PPTase inh: qHTS Assay for Inhibitors of Bacillus subtilis Sfp phosphopantetheinyl transferase (PPTase) | 4'-phosphopantetheinyl transferase ffp (Bacillus subtilis), Q9F4F7 | Biochemical Sfp PPTase activity, qHTS | Potency, µM, without a hit: largest response in the series, negative = inhibition, usual class: inhibitors | 3.5% of 310,000 active | AID 1490, 2009;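 also: the enzyme is Sfp with the accession as filed and its product quenches rhodamine fluorescence; 0% = enzyme reaction without inhibitor and -100% = no enzyme wells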
#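 Step 1, compound plus 15 nM Sfp-PPTase, 15 min, room temperature. Step 2, add rhodamine-CoA (5 uM) and BHQ-2-YbbR (12.5 uM). Step 3, read 525/598 nm fluorescence at 0 and 30 min.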
# Gal4-VP16 FLuc: VP16 counterscreen qHTS for inhibitors of ROR gamma transcriptional activity | Drosophila S2 Gal4-VP16 UAS-luciferase, luminescence, 20 h | Potency, µM (series often up to 53.6 µM), for inactives: at the highest dose activity, negative = inhibition, hits mostly inhibitors | 3.5% of 310,000 active;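 also: Gal4-VP16 expression switched on by copper sulfate through the metallothionein promoter; nearly all actives have a fitted effect of over 50% in size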
# Active calls of the source: *; ? = inconclusive; . = not tested or not shown; [ ] = dose if it differs, or a comment. Hits are enriched below; roughly 12% of the tested compounds scored in any of these assays. Unless noted, calls follow the shape of the dose curve; as a rule, active = well fitted curve in the direction sought with a large enough effect; inconclusive = small, poorly fitted or top-dose-only effect, or another doubt; inactive = no such curve, though single readings can be large; an effect the other way counts as inactive or inconclusive. Unless noted, % is scaled to controls: 0 for no effect and ±100 for the full control effect; potency is read from the fitted curve at half-maximal effect.
SMILES,ALDH1A1 inh,RORgamma inh,PLK1 PBD block,Sfp PPTase inh,Gal4-VP16 FLuc
CCOc1ccc2nc(SCC(=O)NCc3ccc(S(N)(=O)=O)cc3)[nH]c2c1,.,.,-5%,21%,.
CC1C(=O)N(Cc2cn(CCC3OCCCO3)nn2)CCS(=O)(=O)N1Cc1ccc(-c2ccc(Cl)c(Cl)c2)cc1 (stereo unspecified),.,.,-2%,.,.
O=S(=O)(NC1CCCCC1Oc1ccccc1)c1ccc(Cl)cc1 (stereo unspecified),?,32%,-19%,5%,9%
CN(C)c1ccc(N2C(=O)CC(c3ccccc3)CC2=O)cc1,.,11%,5%,16%,-13%
Cn1c(=O)c2c(nc(C(=N)SCC(=O)O)n2C)n(C)c1=O,-13%[13.5 µM],.,.,.,.
C=CCNC(=S)N/N=C/c1ccc(C(C)(C)C)cc1,-7%,0.28µM*,1%,15%,0.56µM*
COc1cccc(C=NC=Nc2cccc(OC)c2)c1,-4%,5%,.,?,-6%
CCn1c(-c2nn(C)cc2Cl)n[nH]c1=S,-4%,11µM*,-3%,?,?
O=C(Nc1nnc(C2=COCCO2)o1)c1ccc(Cl)cc1,3%,0.63µM*,0%,30%,-88%
CC(OC(=O)c1ccncc1)C(=O)Nc1cccc(Cl)c1 (stereo unspecified),-3%,-2%,-3%,19%,1%
COc1ccc(C(C)=O)cc1CSc1nc2ccccc2c(=O)n1-c1ccccc1,?,-20%,-1%,-2%,?
CCOC(=O)c1c(-c2cccc([N+](=O)[O-])c2)csc1N,?,-32%,30µM*,-14%,-4%
Cc1csc(NC(=O)c2cn3ccccc3n2)n1,?,5µM*,-6%,-29%,7.9µM*
O=c1c(Br)c(Br)cnn1-c1ccccc1,7.1µM*,3.2µM*,-18%,27%,5µM*
COC(=O)C1=C(C)N(Cc2ccccc2)C(=O)N[C@H]1c1cccc(F)c1,?,.,-4%,15%,.
Cc1[nH]n(-c2ccccc2)c(=O)c1/C=N/N1C(=O)c2cccc3cccc(c23)C1=O,?,7.1µM*,-17%,15%,?
OC[C@@H]1OC(O)[C@@H](O)[C@H](O)[C@@H]1O (stereo partly specified),.,-4%,.,6%,3%
CCCCSc1nnc(-c2ccccc2NC(C)=O)c(=O)[nH]1,-5%,-8%,-3%,17%,-3%
CCCC(c1c(C)n(C)n(-c2ccccc2)c1=O)c1c(C)n(C)n(-c2ccccc2)c1=O,8%,-10%,2.4µM*,24%,-13%
Cc1cccn2c(=O)c3cc(C(=O)NCc4cccnc4)c(=N)n(CC4CCCO4)c3nc12 (stereo unspecified),.,-3%,3%,16%,-20%
Cc1nn(CC(=O)Nc2ccc(C(=O)N3CCCCC3)cc2)c(=O)c2ccccc12,13µM*,6%,3%,-9%,3%
COc1ccccc1-c1ccc2c(c1)C(C)(Cc1ccc(OC(F)(F)F)cc1)C(=O)N2 (stereo unspecified),.,.,-9%,.,.
CC(C)CNC(=S)N1CCN(C(c2ccccc2)c2ccccc2)CC1,?,13µM*,-4%,0%,?
CC1=NN(c2ccccc2)C(=O)C1C(=S)SC1CC(=O)NC1=O (stereo unspecified),.,.,11µM*,.,.
CC(C)C[C@@H](CC(=O)N[C@H](CC(=O)N[C@@H]1CCCC[C@H]1C(=O)N[C@H](CC(=O)N[C@@H](CCC(=O)O)CC(=O)O)Cc1c[nH]c2ccccc12)C(C)C)NC(=O)[C@@H]1CCCC[C@H]1N,-1%,-7%,.,7%,-2%
SMILES,ALDH1A1 inh,RORgamma inh,PLK1 PBD block,Sfp PPTase inh,Gal4-VP16 FLuc
COCCn1c(=O)c(-c2cc(F)cc(F)c2)nc2cnc(Nc3cccc(OC)c3)nc21,5%,-1%,.,-6%,-7%
O=C(NCc1ccccc1C(F)(F)F)c1cccc2c1C(=O)c1ccc(N3CCCCC3)cc1S2(=O)=O,.,.,-1%,.,.
CC(=O)N1CCc2cc(C(=O)CN3CCN(c4cccc(Cl)c4)CC3)ccc21,6.3µM*,7%,-11%,-26%,11%
CCn1c(=S)sc2c(=O)n(-c3ccccc3)c(=S)[nH]c21,?,-34%,-15%,-26%,-4%
CCN(Cc1ccccc1)S(=O)(=O)c1ccc(C(=O)Nc2nnc(C)o2)cc1,.,0.56µM*,-8%,21%,0.56µM*
CCN(CC)C(=O)[C@H]1CC(CC(=O)NCC23CC4CC(CC(C4)C2)C3)C(=O)N2CCc3c([nH]c4ccc(OC)cc34)[C@]12C (stereo partly specified),.,.,-18%,.,.
O=C(Cc1ccccc1)N/N=C/c1cc(Br)cc(Br)c1O,.,0.79µM*,-26%,4%,1.6µM*
COc1ccc(/C=N/Nc2nc(=O)[nH]nc2C)cc1[N+](=O)[O-],?,-4%,-8%,?,1%
CCC1=NN2C(=N)/C(=C\c3cccn3-c3c(C)cccc3C)C(=O)N=C2S1,-4%,?,?,56µM*,0%
COc1cc(/C=C2\SC(=S)N(CCC(=O)Nc3ccccc3)C2=O)cc(OC)c1OC,-3%,-10%,-2%,?,9%
COC(=O)C1N[C@@H]([C@@H](NC(=O)COc2ccccc2)C(=O)NCc2ccc(OC)cc2)SC1(C)C (stereo partly specified),.,.,-3%,.,.
CCC/C(O)=C1\C(=O)CC(C)(C)CC1=Nc1ccccc1O,1%,-3%,13µM*,9%,?
Cc1cc(C(=O)COC(=O)c2ccc(Br)o2)c(C)n1Cc1ccco1,?,?,.,4%,5%
CN(Cc1ccco1)c1ncnc2ccc(-c3cccnc3)cc12,?,-4%,.,-28%,2%
CN(C)c1ncc2nc(-c3cc(F)cc(F)c3)c(=O)n(-c3ccccc3)c2n1,18%,7%,.,15%,-2%
COc1cc(OC)cc(C(=O)NCCSC2CCCCC2)c1,?,3%,5%,8%,2%
Cc1ccc(S(=O)(=O)N2CCCCC2)cc1NC(=O)Cc1cccs1,.,.,-11%,.,.
O=C(Cc1ccc([N+](=O)[O-])cc1)N1N=C(c2ccncc2)CC1(O)C(F)(F)F (stereo unspecified),?,-18%,27µM*,11%,-4%
Cc1cc(C2C(=O)CC(=O)CC2c2ccccc2)on1 (stereo unspecified),10µM*,0%,?,-16%,-2%
CCOC(=O)c1cnc(-n2nc(C)cc2C)nc1Nc1ccccc1OC,4%,1.3µM*,.,12%,2.2µM*
COc1ccccc1N1CCN(C(=O)CCC(=O)O)CC1,8%,5%,-11%,4%,-13%
CC(C)(C)c1nc(S(=O)(=O)c2ccc(Cl)cc2)c(N2CCOCC2)o1,18µM*,?,-14%,-4%,-14%
O=C(NC1CC1)c1cc(-c2ccco2)nc2ccccc12,.,30%,21µM*,45µM*,-4%
Cc1ccc2nc(NC(=O)COC(=O)c3ccc(Br)o3)sc2c1,?,-16%,?,25µM*,1%
CN(C)C(=O)COc1ccc(C(=O)/C=C/c2cccnc2)cc1,.,18µM*,-12%,6%,?
CC1=C(C(=O)N(C)C)C(c2cccs2)NC(=O)N1 (stereo unspecified),9%,19%,-8%,14%,-1%
Cc1cc2nc(-c3ccc(SCc4ccc(C(=O)O)cc4)nc3)[nH]c2cc1C,?,32%,19µM*,22µM*,4%
O=C(c1ccco1)N1CCN(C(=O)c2cc(-c3ccccn3)nc3ccccc23)CC1,3.5µM*,?,-7%,-6%,-3%
